Measured values published in PubChem BioAssay (EPA / NIEHS).
Active and inactive are the calls of the source. Rule for the calls: active = hit-call score of the fitted dose curve at least 0.9, where 1 is the maximum; inactive = score below 0.9.

Key:
[1] = molecular target: Bile acid receptor (Homo sapiens) (UniProt Q96RI1); assay: ATG_IR1_CIS: Attagene CIS-FACTORIAL HepG2 Assay for human Nuclear Receptor Subfamily 1 Group H Member 4 (NR1H4), IR1 submotif (AID 2282946); conditions: IR1 reporter transcription, actives raise or lower the signal
Chain of Bile acid receptor (Homo sapiens) (Q96RI1 whole entry, looked up): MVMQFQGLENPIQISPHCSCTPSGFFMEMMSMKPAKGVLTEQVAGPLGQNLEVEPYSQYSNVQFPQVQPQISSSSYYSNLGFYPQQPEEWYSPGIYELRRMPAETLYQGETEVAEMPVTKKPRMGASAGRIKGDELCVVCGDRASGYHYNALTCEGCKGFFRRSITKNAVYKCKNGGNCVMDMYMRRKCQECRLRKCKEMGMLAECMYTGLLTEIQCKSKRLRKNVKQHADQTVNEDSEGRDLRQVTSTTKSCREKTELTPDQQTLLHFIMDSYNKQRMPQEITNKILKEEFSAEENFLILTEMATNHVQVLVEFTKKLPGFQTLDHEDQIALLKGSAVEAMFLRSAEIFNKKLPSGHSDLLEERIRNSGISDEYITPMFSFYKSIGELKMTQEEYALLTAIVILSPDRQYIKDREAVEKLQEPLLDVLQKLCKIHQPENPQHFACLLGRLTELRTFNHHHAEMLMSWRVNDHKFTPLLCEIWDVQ
In short: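 HepG2 cells transiently transfected with multiple cis-promoter-driven reporter units to measure endogenous transcription factor activity; 24 h exposure. Reporter mRNA read by RT-PCR, FAM labelling, HpaI digestion and capillary electrophoresis. Bidirectional fit versus DMSO.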

[2] = ATG_GRE_CIS: Attagene CIS-FACTORIAL HepG2 Assay for human Glucocorticoid Response Elements (GRE) (AID 2282947); conditions: HepG2 GRE cis-reporter, Attagene multiplex mRNA; actives raise or lower the signal
In short: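 Transiently transfected HepG2 cells carrying GRE cis-reporter units (endogenous TF activity) dosed 24 h; reporter mRNA quantified by RT-PCR, 6-FAM labelling, HpaI digestion and capillary electrophoresis. Bidirectional fit versus DMSO baseline.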

[3] = ATG_ISRE_CIS: Attagene CIS-FACTORIAL HepG2 Assay for human Interferon Regulatory Factor 1 (IRF1) binding to an Interferon-Stimulated Response Element (ISRE) (AID 2282948); conditions: HepG2 ISRE cis-reporter (Attagene), mRNA transcription readout; actives raise or lower the signal
In short: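 Cell-based cis-reporter assay; HepG2; 24 h exposure; reporter mRNA by RT-PCR plus capillary electrophoresis fluorescence; activity in either direction scored relative to DMSO.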

[4] = ATG_M_32_CIS: Attagene CIS-FACTORIAL HepG2 Assay for M32 Transcription Factor (Internal Marker) (AID 2282949); conditions: HepG2 Attagene cis-factorial M32 reporter, mRNA; actives raise or lower the signal;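 note: background control marker of the multiplexed CIS panel rather than a real target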
In short: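 Fluorescent capillary electrophoresis peaks of HpaI-digested, FAM-labelled RT-PCR reporter products give the signal. Source: transiently transfected human liver HepG2 cells, 24 h after chemical dosing; bidirectional fitting against DMSO.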

[5] = ATG_M_06_CIS: Attagene CIS-FACTORIAL HepG2 Assay for M06 Transcription Factor (Internal Marker) (AID 2282950); conditions: HepG2 Attagene CIS-FACTORIAL M06 internal marker reporter; actives raise or lower the signal
In short: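 HepG2 liver cells, 24 h exposure. Reporter transcripts from transfected cis-element constructs quantified by RT-PCR/capillary electrophoresis fluorescence. Bidirectional curve fit against DMSO.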

[6] = molecular target: Hypoxia-inducible factor 1-alpha (Homo sapiens) (UniProt Q16665); assay: ATG_HIF1a_CIS: Attagene CIS-FACTORIAL HepG2 Assay for human Hypoxia Inducible Factor 1 (HIF1A) (AID 2282951); conditions: HepG2 Attagene cis-factorial HIF1a reporter transcription; actives raise or lower the signal
Chain of Hypoxia-inducible factor 1-alpha (Homo sapiens) (Q16665 whole entry, looked up): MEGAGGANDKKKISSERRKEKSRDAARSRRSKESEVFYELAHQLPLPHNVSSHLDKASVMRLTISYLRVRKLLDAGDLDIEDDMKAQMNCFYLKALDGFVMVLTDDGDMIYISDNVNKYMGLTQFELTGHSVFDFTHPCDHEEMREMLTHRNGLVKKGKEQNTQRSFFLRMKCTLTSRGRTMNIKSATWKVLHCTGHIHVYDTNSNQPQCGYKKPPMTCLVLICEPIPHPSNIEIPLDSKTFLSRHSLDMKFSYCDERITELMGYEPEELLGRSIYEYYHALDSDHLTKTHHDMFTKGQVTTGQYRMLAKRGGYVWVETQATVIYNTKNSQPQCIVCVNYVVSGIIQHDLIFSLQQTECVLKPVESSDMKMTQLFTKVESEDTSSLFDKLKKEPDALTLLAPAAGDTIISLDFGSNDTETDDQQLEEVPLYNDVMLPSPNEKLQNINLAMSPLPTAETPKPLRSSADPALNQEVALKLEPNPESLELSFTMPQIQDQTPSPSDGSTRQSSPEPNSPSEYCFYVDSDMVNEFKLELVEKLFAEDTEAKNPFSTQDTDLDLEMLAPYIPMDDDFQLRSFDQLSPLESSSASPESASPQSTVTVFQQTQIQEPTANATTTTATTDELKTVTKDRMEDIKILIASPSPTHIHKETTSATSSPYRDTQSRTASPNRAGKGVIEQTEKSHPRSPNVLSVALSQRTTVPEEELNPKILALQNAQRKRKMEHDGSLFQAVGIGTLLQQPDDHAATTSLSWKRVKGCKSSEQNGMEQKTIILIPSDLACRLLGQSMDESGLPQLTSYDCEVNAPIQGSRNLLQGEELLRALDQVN
In short: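 HepG2, transient cis-reporter library, 24 h dosing. RNA → RT (oligo dT) → PCR → 6-FAM primer extension → HpaI → CE. Bidirectional curve fit vs DMSO.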

[7] = molecular target: Hepatocyte nuclear factor 6 (Homo sapiens) (UniProt Q9UBC0); assay: ATG_HNF6_CIS: Attagene CIS-FACTORIAL HepG2 Assay for human Hepatocyte Nuclear Factor 6 (HNF6) (AID 2282952); conditions: HepG2 Attagene cis-factorial HNF6 reporter transcription; actives raise or lower the signal
Chain of Hepatocyte nuclear factor 6 (Homo sapiens) (Q9UBC0 whole entry, looked up): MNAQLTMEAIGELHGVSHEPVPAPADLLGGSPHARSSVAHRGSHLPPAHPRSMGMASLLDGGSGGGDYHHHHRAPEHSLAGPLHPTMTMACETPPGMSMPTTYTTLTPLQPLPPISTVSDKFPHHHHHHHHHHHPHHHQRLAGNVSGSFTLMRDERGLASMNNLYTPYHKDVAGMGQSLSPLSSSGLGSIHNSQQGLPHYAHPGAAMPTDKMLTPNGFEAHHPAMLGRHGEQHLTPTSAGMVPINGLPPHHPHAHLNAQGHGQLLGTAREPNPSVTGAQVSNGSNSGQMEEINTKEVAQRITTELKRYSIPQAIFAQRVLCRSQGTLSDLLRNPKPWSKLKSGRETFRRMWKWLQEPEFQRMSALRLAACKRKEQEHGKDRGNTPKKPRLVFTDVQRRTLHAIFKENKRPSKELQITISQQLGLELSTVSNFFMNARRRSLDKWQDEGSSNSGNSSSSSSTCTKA
In short: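 Multiplexed mRNA reporter assay in transfected HepG2; 24 h dosing; RT-PCR plus capillary electrophoresis fluorescence; DMSO-referenced bidirectional curve fitting.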

[8] = molecular target: Heat shock factor protein 1 (Homo sapiens) (UniProt Q00613); assay: ATG_HSE_CIS: Attagene CIS-FACTORIAL HepG2 Assay for human Heat Shock Transcription Factor 1 (HSE) (AID 2282953); conditions: HepG2 HSE cis-reporter, Attagene RNA transcription; actives raise or lower the signal
Chain of Heat shock factor protein 1 (Homo sapiens) (Q00613 whole entry, looked up, the tested form may be a part): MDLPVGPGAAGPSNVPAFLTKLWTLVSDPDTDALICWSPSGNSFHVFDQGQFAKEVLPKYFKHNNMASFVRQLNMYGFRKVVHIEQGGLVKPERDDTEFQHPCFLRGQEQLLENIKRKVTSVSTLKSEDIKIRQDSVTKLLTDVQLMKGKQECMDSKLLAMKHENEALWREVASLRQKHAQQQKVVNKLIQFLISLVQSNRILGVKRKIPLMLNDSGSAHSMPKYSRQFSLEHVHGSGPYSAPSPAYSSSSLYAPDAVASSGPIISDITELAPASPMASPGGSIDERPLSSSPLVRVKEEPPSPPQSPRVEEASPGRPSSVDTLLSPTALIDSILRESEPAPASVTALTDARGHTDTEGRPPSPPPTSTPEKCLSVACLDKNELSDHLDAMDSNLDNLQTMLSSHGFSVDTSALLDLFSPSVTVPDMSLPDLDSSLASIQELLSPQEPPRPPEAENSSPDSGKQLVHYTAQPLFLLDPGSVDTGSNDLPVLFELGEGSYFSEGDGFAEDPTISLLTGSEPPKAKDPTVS
In short: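 Endogenous transcription factor activity captured via cis-promoter reporter units transfected into HepG2; treatment lasted 24 h. Fluorescence intensity of reporter fragments analysed with bidirectional curve fitting, DMSO baseline.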

[9] = ATG_MRE_CIS: Attagene CIS-FACTORIAL HepG2 Assay for human Metal Responsive Element (MRE) (AID 2282954); conditions: HepG2 MRE cis-reporter transcription, Attagene multiplex; actives raise or lower the signal
In short: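 HepG2 cells transiently transfected with cis-element-driven reporter units; mRNA measured 24 h after dosing. Reporter transcripts quantified by RT-PCR, FAM labelling, HpaI digestion and capillary electrophoresis; bidirectional fit versus DMSO.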

[10] = ATG_PBREM_CIS: Attagene CIS-FACTORIAL HepG2 Assay for human Phenobarbital-responsive Enhancer Module (PBREM) (AID 2282955); conditions: HepG2 PBREM cis-reporter, Attagene multiplexed transcription; actives raise or lower the signal
In short: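 HepG2, transient MRTU transfection, 24 h dosing; RNA → oligo(dT) RT → PCR → 6-FAM extension → HpaI → CE. Bidirectional fit vs DMSO.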

Measured: AC50

O=[N+]([O-])c1ccc(CO)cc1
inactive: [1] | [2] | [3] | [4] | [5] | [6] | [7] | [8] | [9]

CC(=O)OC(C)C
inactive: [1] | [2] | [3] | [4] | [5] | [6] | [7] | [8] | [9]

CCCCCCCC(C)=O
inactive: [1] | [2] | [3] | [4] | [5] | [6] | [7] | [8] | [9]

O=C1Nc2ccccc2C1(c1ccc(O)cc1)c1ccc(O)cc1
inactive: [2] | [4] | [5] | [7]
active: [1] 148 µM | [3] 84.2 µM | [6] 57.2 µM | [8] 163 µM | [9] 70.4 µM

CC(C)(C)c1n[nH]c(=O)n(N)c1=O
inactive: [1] | [2] | [3] | [4] | [5] | [6] | [7] | [8] | [9]

CCOC(F)(F)C(F)(F)C(F)(F)C(F)(F)F
inactive: [1] | [2] | [3] | [4] | [5] | [6] | [7] | [8] | [9] | [10]

Nc1ccc(Cl)cc1Cl
inactive: [1] | [2] | [3] | [4] | [5] | [6] | [7] | [8] | [9]

CCCCCCCCCCCCCCCC(=O)OCC
inactive: [1] | [2] | [3] | [4] | [5] | [6] | [7] | [8]

C[Si](C)(C)O[Si](O)(O)O
inactive: [1] | [2] | [3] | [4] | [5] | [6] | [7] | [8]

C=CCOc1c(Br)cc(Br)cc1Br
inactive: [1] | [2] | [3] | [4] | [5] | [6] | [7] | [8] | [9] | [10]

CC(=O)CC(N)=O
inactive: [1] | [2] | [3] | [4] | [5] | [6] | [7] | [8] | [9]

COC(=O)c1ccccc1OC
inactive: [1] | [2] | [3] | [4] | [5] | [6] | [7] | [8] | [9]

O=[N+]([O-])C1(Br)COCOC1
inactive: [1] | [2] | [4] | [5] | [6] | [7] | [9] | [10]
active: [3] 52.5 µM | [8] 58.8 µM

CC=CCO
inactive: [1] | [2] | [3] | [4] | [5] | [6] | [7] | [8] | [9] | [10]

NC(=O)C1CO1 (stereo unspecified)
inactive: [1] | [2] | [3] | [4] | [5] | [6] | [7] | [8] | [9]

O=C1C=CC(=O)O1
inactive: [1] | [2] | [3] | [4] | [5] | [6] | [7] | [8] | [9]

CCCCCCCC/C=C\CCCCCCCC(=O)O
active: [1] 32 µM
inactive: [2] | [3] | [4] | [5] | [6] | [7] | [9]

CC=C1CC2C=CC1C2 (stereo unspecified)
active: [9] 87.6 µM
inactive: [1] | [2] | [3] | [4] | [5] | [6] | [7] | [10]

O=C1c2cccc(O)c2C(=O)c2c(O)cc(CO)cc21
active: [6] 24 µM
inactive: [1] | [2] | [3] | [4] | [5] | [7] | [8] | [9] | [10]

CCN(CCC#N)c1ccc(N=Nc2c(Cl)cc([N+](=O)[O-])cc2Cl)cc1
active: [6] 43.3 µM
inactive: [1] | [2] | [3] | [4] | [5] | [7] | [8] | [9] | [10]

CCOC(=O)NNc1nncc2ccccc12
inactive: [1] | [2] | [3] | [4] | [5] | [6] | [7] | [8] | [10]

Nc1ccc(Oc2ccc(N)c(N)c2)cc1
inactive: [1] | [2] | [3] | [4] | [5] | [6] | [7] | [9] | [10]

O=C(Nc1cccc(C(F)(F)F)c1)c1cc(Br)cc(Br)c1O
inactive: [2] | [4] | [5] | [7]
active: [1] 66.7 µM | [3] 100 µM | [6] 19.9 µM | [8] 46.2 µM | [9] 85.8 µM | [10] 1.89 µM
